“And” between values parts separate entries of the source, which are not always exact repeats. Equal entries are not always repeated. Records with an inconclusive call do not appear. The source made the active and inactive calls. Unless noted, how the calls were made is not given here.
Columns and labels:
[1] = circadian clock period modulators, cell-based, LOPAC library, luminescence reporter (AID 2774); conditions: circadian reporter cells, at 7 µM, actives lie on both sides;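 further: values are relative to mean of DMSO wells on each plate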
[2] = hESC survival regulators, cell-based (AID 493140); conditions: human embryonic stem cell survival screen; stronger effect = higher value;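 further: cells exposed to compounds for four days before counting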
[3] = tested on: Hepatitis C virus NS3 helicase; assay: HCV NS3 helicase inhibitors, primary screen, biochemical, fluorescence polarization, LOPAC1280 library (AID 687035; in the data active means inhibition above about 37%); conditions: Purified HCV NS3 helicase, Cy5-dT15 ssDNA binding fluorescence polarization; stronger effect = higher value; concentration not given here
[4] = sensitizers of A549 cells to miR-34 induction, primary screen, imaging, A549 dox-inducible miR-34, nuclei and caspase counts (AID 1347080;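 active means compounds whose cell count with miR-34 switched on is under 0.7 times the count with it off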); conditions: A549 miR-34 inducible, Hoechst nuclei count, 48 h
[5] = phospholipid biosynthesis inhibitors in animal cells, primary screen, cell-based, LOPAC library, screen 4 (AID 1347384); conditions: phospholipid biosynthesis inhibition screen, at 10 µM
[6] = viability rescue of complex I mutant cybrids, primary screen, cell-based, galactose medium, ATP luminescence (AID 1645843;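 active means z-score of at least 1.8 in each of two replicates, scored against plate mean and spread of sample wells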;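 further: positive z means more ATP and so rescue of galactose-driven cybrid death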); conditions: complex I mutant cybrid cells, 72 h, stronger effect = higher value
[7] = Cy5 fluorescence quenching or enhancement artefacts, artefact control for HCV NS3 helicase inhibitor project, biochemical, LOPAC1280 (AID 687037); conditions: Cy5-DNA-NS3h complex fluorescence interference counterscreen
[8] = tested on: Aerobactin synthetase IucA (Klebsiella pneumoniae); assay: IucA aerobactin synthetase inhibitors, biochemical, Tocris library, absorbance (AID 1345561); conditions: purified IucA enzyme assay, absorbance (OD) read-out; stronger effect = lower value;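 tested at 8 µM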;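 further: 100% = enzyme without compound and 0% = no enzyme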
[9] = survival rescue of mitochondrial mutant cells in low glucose, primary screen, MELAS cybrids, Rieske KO mouse fibroblasts, CellTiter-Glo (AID 1508586;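 active means mean z-score across replicates of 1.96 or higher in either the MELAS or the Rieske mutant cell line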;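 further: z relative to plate mean and SD of compound and empty wells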)
[10] = liver-stage malaria parasite growth inhibition, primary screen, cell-based, HepG2, luciferase luminescence, HepG2 viability (AID 624349; in the data active means parasite load remaining mostly below about 12%, no sharp cut-off; inactive means mostly above about 10%;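 further: 100% = mean of DMSO negative control wells on the same plate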); conditions: P. berghei liver stage in HepG2, luciferase luminescence, concentration not given here; parasite load remaining: stronger effect = lower value; viability: measured here: HepG2 viability without parasites
[11] = inhibitors of Cryptococcus chitosan production, flow cytometry, Cibacron Brilliant Red staining (AID 1347148); conditions: Cryptococcus neoformans chitosan, stronger effect = lower value; at 10 µM unless noted;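 further: compound exposure lasted three days at 37 degrees C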
[12] = molecular target: ATP-dependent translocase ABCB1 (Homo sapiens) (UniProt P08183); assay: MDR1 (ABCB1) efflux transporter inhibition, cell-based (AID 377; in the data active means fluorescence slope change above about 50%); conditions: MDR1-expressing cells, fluorescent substrate accumulation slope; stronger effect = higher value; concentration not given here
[13] = molecular target: NAD(+) hydrolase SARM1 (Homo sapiens) (UniProt Q6SZW1); assay: SARM1 TIR NADase inhibitors, cell lysate, NAD-Glo luminescence (AID 1508614;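 active means compound whose remaining NAD level is above about 45 nM, limit read from the data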); conditions: SAM-TIR HEK293T lysate NADase, at 1 µM, stronger effect = higher value
[14] = molecular target: Mitogen-activated protein kinase 7 (Homo sapiens) (UniProt Q13164); assay: ERK5 transactivation activators in reporter cells, primary screen, cell-based, HTS (AID 1508626;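 active means luciferase signal above three times the same-plate solvent-only control wells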;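 further: luciferase driven by Gal4-ERK5 fusion binding five Gal4 sites before minimal TATA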); conditions: HeLa Gal4-ERK5 transactivation, 18 h, at 5 µM, stronger effect = higher value
[15] = kinase inhibitors against Plasmodium liver-stage infection, cell-based, known kinase inhibitor set, luminescence, hepatoma host viability (AID 624392); conditions: Plasmodium liver stage in hepatoma cells, luciferase luminescence, concentration not given here; liver cell % of control: measured here: host liver cell viability; parasite % of control: stronger effect = lower value;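 further: infected cells incubated roughly two days before readout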
[16] = measured here: total cells with miR-34 induction, stronger effect = lower value
[17] = measured here: total cells without miR-34 induction
[18] = stronger effect = lower value, cell number ratio, induced over uninduced
[19] = measured here: relative caspase fold change +Dox/-Dox
[20] = MELAS cybrid survival, CellTiter-Glo 48 h, stronger effect = higher value
[21] = Rieske KO mouse fibroblast survival, CellTiter-Glo 72 h

Chain of NAD(+) hydrolase SARM1 (Homo sapiens) (Q6SZW1 whole entry, looked up, the tested form may be a part): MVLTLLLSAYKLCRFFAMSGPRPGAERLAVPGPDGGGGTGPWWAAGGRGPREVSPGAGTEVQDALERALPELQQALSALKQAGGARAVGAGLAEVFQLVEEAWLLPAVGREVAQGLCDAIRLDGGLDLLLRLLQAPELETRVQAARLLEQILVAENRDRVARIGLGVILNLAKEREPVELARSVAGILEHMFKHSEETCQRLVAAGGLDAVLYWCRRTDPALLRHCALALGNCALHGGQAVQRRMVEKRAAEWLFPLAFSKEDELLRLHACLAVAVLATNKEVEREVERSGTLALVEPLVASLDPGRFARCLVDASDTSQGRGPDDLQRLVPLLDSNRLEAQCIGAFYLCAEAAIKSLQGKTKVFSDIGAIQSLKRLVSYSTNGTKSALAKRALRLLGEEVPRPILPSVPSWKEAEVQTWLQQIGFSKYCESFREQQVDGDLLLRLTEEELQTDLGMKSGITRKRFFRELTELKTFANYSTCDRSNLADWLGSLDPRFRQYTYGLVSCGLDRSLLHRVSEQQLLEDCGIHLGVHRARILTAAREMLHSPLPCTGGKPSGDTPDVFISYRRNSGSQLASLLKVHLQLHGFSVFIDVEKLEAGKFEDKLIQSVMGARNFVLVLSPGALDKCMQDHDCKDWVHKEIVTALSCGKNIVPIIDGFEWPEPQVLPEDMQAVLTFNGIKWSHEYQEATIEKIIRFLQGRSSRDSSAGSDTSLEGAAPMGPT
Chain of ATP-dependent translocase ABCB1 (Homo sapiens) (P08183 whole entry, looked up): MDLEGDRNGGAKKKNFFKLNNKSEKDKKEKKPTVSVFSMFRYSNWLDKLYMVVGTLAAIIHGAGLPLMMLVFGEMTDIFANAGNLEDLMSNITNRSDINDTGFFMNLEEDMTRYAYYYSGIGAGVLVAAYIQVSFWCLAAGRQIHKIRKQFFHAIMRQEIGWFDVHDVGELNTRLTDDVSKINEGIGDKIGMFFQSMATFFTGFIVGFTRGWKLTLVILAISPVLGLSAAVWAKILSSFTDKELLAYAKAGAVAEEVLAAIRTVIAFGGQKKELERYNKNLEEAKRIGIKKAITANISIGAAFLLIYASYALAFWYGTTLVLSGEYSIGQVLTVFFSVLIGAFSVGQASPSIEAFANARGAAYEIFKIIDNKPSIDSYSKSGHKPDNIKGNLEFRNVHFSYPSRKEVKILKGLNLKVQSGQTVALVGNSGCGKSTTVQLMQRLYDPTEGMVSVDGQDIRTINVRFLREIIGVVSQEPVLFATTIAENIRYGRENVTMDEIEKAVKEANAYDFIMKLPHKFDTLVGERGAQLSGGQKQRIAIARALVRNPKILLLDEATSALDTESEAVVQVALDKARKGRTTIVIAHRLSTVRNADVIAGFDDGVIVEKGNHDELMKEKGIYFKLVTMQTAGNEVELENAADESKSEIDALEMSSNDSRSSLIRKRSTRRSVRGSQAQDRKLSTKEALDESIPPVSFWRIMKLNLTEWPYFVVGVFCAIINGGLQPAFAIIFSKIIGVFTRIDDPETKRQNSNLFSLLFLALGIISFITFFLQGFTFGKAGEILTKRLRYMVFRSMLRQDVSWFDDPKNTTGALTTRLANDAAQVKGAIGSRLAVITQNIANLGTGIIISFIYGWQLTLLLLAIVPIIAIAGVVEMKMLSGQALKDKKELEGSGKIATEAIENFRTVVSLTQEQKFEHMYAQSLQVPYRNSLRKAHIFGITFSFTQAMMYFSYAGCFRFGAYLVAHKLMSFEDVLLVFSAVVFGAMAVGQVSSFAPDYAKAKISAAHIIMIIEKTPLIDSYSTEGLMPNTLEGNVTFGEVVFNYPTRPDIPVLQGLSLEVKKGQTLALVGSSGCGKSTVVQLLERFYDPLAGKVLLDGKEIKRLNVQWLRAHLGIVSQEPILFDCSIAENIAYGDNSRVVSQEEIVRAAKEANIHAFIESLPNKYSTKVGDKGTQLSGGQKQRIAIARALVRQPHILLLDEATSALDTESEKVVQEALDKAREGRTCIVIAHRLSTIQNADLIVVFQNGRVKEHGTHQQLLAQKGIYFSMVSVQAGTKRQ
Chain of Mitogen-activated protein kinase 7 (Homo sapiens) (Q13164 whole entry, looked up, the tested form may be a part): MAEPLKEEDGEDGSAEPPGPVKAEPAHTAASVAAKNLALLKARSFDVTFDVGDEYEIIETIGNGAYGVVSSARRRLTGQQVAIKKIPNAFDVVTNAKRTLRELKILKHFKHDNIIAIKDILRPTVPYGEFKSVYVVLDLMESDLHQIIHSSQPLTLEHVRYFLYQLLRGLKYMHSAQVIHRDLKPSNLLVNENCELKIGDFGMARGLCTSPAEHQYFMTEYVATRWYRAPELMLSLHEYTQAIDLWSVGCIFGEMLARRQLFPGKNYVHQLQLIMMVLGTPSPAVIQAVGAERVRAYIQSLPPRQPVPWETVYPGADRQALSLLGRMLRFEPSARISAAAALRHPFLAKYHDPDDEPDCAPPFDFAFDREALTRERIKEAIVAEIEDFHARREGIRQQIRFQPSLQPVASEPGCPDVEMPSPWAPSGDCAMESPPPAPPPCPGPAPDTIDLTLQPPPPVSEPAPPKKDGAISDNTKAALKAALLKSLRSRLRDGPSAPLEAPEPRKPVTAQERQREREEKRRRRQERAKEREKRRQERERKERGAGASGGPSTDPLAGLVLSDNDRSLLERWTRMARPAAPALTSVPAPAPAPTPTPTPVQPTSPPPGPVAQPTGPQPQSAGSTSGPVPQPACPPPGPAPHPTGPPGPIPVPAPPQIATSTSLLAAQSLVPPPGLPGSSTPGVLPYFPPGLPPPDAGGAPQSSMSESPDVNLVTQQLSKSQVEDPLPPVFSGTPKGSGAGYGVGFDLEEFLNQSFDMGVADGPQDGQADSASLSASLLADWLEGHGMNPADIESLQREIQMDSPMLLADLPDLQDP

With C/C(=C\c1ccc(C(=O)O)cc1)c1ccc2c(c1)C(C)(C)CCC2(C)C as the compound, how does the period change [1] read?
The period change was 0.4 h (inactive).

And the survival [2]?
Its survival is 85.2 (inactive).

And the inhibition [3]?
The inhibition was 0% (inactive).

And the cell count [4, 16]?
The cell count was 6410 and 5680 and 8680.

And the cell count [4, 17]?
Its cell count is 6200 and 5870 and 8620.

What about the outcome [5] of the same compound?
The outcome was “inactive”.

What about the z-score [6] of the same compound?
Its z-score is 1.45 (inactive) and 1.6 (inactive).

Which period change [1] does the source give for c1ccc2nc(C3=NCCN3)ccc2c1 here?
The period change was 0.1 h (inactive).

What about the inhibition [3] of the same compound?
The inhibition was 0% (inactive).

What about the fluorescence ratio (interference) [7] of the same compound?
The fluorescence ratio (interference) was 1 (inactive).

What about the remaining activity [8] of the same compound?
The remaining activity was 101% (inactive).

What about the fold change [4, 18] of the same compound?
Its fold change is 1.03 (inactive) and 0.931 (inactive).

What about the fold change [4, 19] of the same compound?
The fold change was 1.73 and 0.739.

And the cell count [4, 16]?
Its cell count is 9970 and 8800.

What about the cell count [4, 17] of the same compound?
Its cell count is 9720 and 9460.

What about the outcome [5] of the same compound?
Its outcome is “inactive”.

What about the z-score [6] of the same compound?
Its z-score is 0.695 (inactive) and 0.09 (inactive).

With O=S(=O)(c1ccccc1)N(CC(F)(F)F)c1ccc(C(O)(C(F)(F)F)C(F)(F)F)cc1 as the compound, how does the remaining activity [8] read?
The remaining activity was 101% (inactive).

And the fold change [4, 18]?
The fold change was 0.946 (inactive) and 1.36 (inactive) and 0.863 (inactive).

And the fold change [4, 19]?
Its fold change is 0.813 and 0.647 and 1.59.

What about the cell count [4, 16] of the same compound?
Its cell count is 5490 and 6260 and 4300.

And the cell count [4, 17]?
The cell count was 5810 and 4590 and 4980.

What about the z-score [9, 20] of the same compound?
The z-score was -0.346 (inactive).

What about the z-score [9, 21] of the same compound?
Its z-score is -0.159.

And the z-score [6]?
The z-score was -0.605 (inactive).

Which inhibition [3] does the source give for CC(C)(C)c1ccc(/C=C/C(=O)Nc2ccc3c(c2)OCCO3)cc1 here?
The inhibition was -1% (inactive).

What about the fluorescence ratio (interference) [7] of the same compound?
Its fluorescence ratio (interference) is 1 (inactive).

And the remaining activity [8]?
The remaining activity was 109% (inactive).

What about the fold change [4, 18] of the same compound?
The fold change was 1.15 (inactive) and 1.27 (inactive).

And the fold change [4, 19]?
The fold change was 0.847 and 0.54.

What about the cell count [4, 16] of the same compound?
The cell count was 4930 and 3950.

And the cell count [4, 17]?
The cell count was 4270 and 3100.

What about the outcome [5] of the same compound?
Its outcome is “inactive”.

And the z-score [6]?
The z-score was -1.38 (inactive) and -0.7 (inactive).

With Nc1ncnc2n[nH]c(Nc3ccc(F)cc3)c12 as the compound, how does the parasite load remaining [10] read?
Its parasite load remaining is 34.8% (inactive).

And the viability [10]?
Its viability is 85.8%.

What about the inhibition [3] of the same compound?
Its inhibition is -5% (inactive).

What about the fluorescence ratio (interference) [7] of the same compound?
Its fluorescence ratio (interference) is 1 (inactive).

And the remaining activity [8]?
The remaining activity was 105% (inactive).

And the z-score [9, 20]?
Its z-score is -0.494 (inactive).

And the z-score [9, 21]?
The z-score was 0.733.

What about the z-score [6] of the same compound?
The z-score was 0.375 (inactive) and 0.16 (inactive).

Which results are given for Cn1cnc2c(NCc3ccccc3)nc(NCCO)nc21?
period change [1]: 0.235 h (inactive); survival [2]: 92.8 (inactive); inhibition [3]: -2% (inactive); fluorescence ratio (interference) [7]: 0.9 (inactive); remaining activity [8]: 120% (inactive); fold fluorescence [11]: 4.59 [at 167.6 µM] (inactive); outcome [5]: inactive; z-score [6]: 0.355 (inactive) and 0.005 (inactive)

With CCCn1c(=O)c(C)cn2nc(N)nc12 as the compound, how does the inhibition [3] read?
The inhibition was -2% (inactive).

What about the fluorescence ratio (interference) [7] of the same compound?
Its fluorescence ratio (interference) is 1 (inactive).

And the remaining activity [8]?
The remaining activity was 123% (inactive).

What about the fold change [4, 18] of the same compound?
The fold change was 0.963 (inactive) and 0.912 (inactive).

What about the fold change [4, 19] of the same compound?
The fold change was 2.19 and 0.621.

What about the cell count [4, 16] of the same compound?
Its cell count is 10000 and 9600.

What about the cell count [4, 17] of the same compound?
Its cell count is 10400 and 10500.

And the outcome [5]?
Its outcome is “inactive”.

What about the z-score [6] of the same compound?
The z-score was 0.8 (inactive) and -0.21 (inactive).

Which fluorescence slope change [12] does the source give for CN1CCc2cccc3c2[C@H]1Cc1ccc(O)c(O)c1-3 here?
The fluorescence slope change was 65.8% (active).

And the survival [2]?
Its survival is 6.58 (inactive).

And the parasite load remaining [10]?
The parasite load remaining was 7.04% (inactive) and 82% (inactive) and 31.2% (inactive).

And the viability [10]?
The viability was 42.7% and 84.6% and 138%.

And the remaining activity [8]?
The remaining activity was 113% (inactive).

And the fold change [4, 18]?
Its fold change is 0.946 (inactive) and 0.949 (inactive) and 0.917 (inactive).

What about the fold change [4, 19] of the same compound?
Its fold change is 0.839 and 1.17 and 0.734.

What about the cell count [4, 16] of the same compound?
Its cell count is 7920 and 7790 and 8530.

What about the cell count [4, 17] of the same compound?
Its cell count is 8370 and 8210 and 9300.

And the z-score [9, 20]?
The z-score was 0.207 (inactive) and -0.194 (inactive).

And the z-score [9, 21]?
The z-score was 0.641 and 0.16.

What about the remaining NAD [13] of the same compound?
The remaining NAD was 53 nM (active).

What about the luciferase signal [14] of the same compound?
The luciferase signal was 48 AU (inactive).

What about the z-score [6] of the same compound?
The z-score was -1.04 (inactive) and -2.25 (inactive).

For Brc1c(Br)c(Br)c2n[nH]nc2c1Br, which parasite load remaining [10] is on record?
The parasite load remaining was 65.4% (inactive).

What about the viability [10] of the same compound?
Its viability is 173%.

And the liver cell % of control [15]?
Its liver cell % of control is 96.1%.

And the parasite % of control [15]?
Its parasite % of control is 91.6% (inactive).

What about the inhibition [3] of the same compound?
The inhibition was -6% (inactive).

What about the fluorescence ratio (interference) [7] of the same compound?
The fluorescence ratio (interference) was 1 (inactive).

What about the remaining activity [8] of the same compound?
Its remaining activity is 108% (inactive).

What about the fold change [4, 18] of the same compound?
Its fold change is 1.03 (inactive) and 1.02 (inactive).

And the fold change [4, 19]?
The fold change was 1.41 and 1.13.

And the cell count [4, 16]?
Its cell count is 10300 and 7940.

And the cell count [4, 17]?
Its cell count is 9970 and 7790.

What about the outcome [5] of the same compound?
Its outcome is “inactive”.

And the z-score [6]?
Its z-score is -0.92 (inactive) and -0.58 (inactive).

Reference: PubChem BioAssay
